Shown is part of a subset that was picked to be rich in hits.
G9a block = blocks human histone lysine methyltransferase G9a. 8.8% of 350,000 active. G9a H3K9 monomethylation, AlphaScreen, 2 h. Potency, µM (series often up to 102 µM), for inactives: at the highest dose activity, negative = inhibition, actives largely listed as inhibitors. Q96KQ7; also: % is scaled to controls: 0 for no effect and ±100 for the full control effect; nearly all actives have a fitted effect of over 75% in size
Target sequence (Q96KQ7 913-1193 limits assumed): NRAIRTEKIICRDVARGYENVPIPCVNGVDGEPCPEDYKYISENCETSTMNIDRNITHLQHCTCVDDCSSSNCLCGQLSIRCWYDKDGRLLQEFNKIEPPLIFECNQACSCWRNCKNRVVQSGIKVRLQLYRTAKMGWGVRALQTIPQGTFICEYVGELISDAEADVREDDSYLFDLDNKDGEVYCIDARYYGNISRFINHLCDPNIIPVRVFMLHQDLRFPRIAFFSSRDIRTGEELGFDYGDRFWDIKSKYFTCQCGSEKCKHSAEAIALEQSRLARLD
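Compounds were preincubated with 20 nM G9a for 15 min, after which biotinylated H3K9 peptide (500 nM) and SAM (20 uM) started a 2 h room-temperature reaction. Monomethylated product was quantified by antibody-based AlphaScreen chemiluminescence.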
Glioma ERSR ind = induces the endoplasmic reticulum stress response in human glioma cells; U87-MG GRP78 promoter luciferase reporter, 16 h; Potency, µM, for inactives: top-dose activation, hits mostly activators; 0.02% of 420,000 active; AID 602332; also: series mostly up to about 76 µM; % of control where 0% means no effect; nearly all actives have a fitted effect of over 35% in size
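Stably transfected U87-MG glioma cells carrying a GRP78-based luciferase sensor; 16 h compound incubation. Luminescence end-point read 10 min after Bright-Glo addition at room temperature.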
ALOX12 inh = blocks human arachidonate 12S-lipoxygenase; P18054; purified 12hLO, xylenol orange hydroperoxide absorbance; 1.1% of 580,000 active; Potency, µM (doses to about 108 µM), without a hit: at the highest dose activity change, negative = inhibition, most hits filed as inhibitors; also: % is scaled to controls: 0 for no effect and ±100 for the full control effect
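Hydroperoxide product was detected by ferrous iron/xylenol orange as the 573 to 405 nm absorbance ratio. Arachidonic acid at 40 uM (final) was turned over for 30 min at room temperature by 150 nM human 12hLO, pH 7.0 Hepes buffer, after 15 min compound preincubation.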
Sfp PPTase inh = Sfp phosphopantetheinyl transferase inhibition. Biochemical Sfp PPTase activity, qHTS. Potency, µM, for the others: largest response in the series, negative = inhibition, usual class: inhibitors. 3.5% of 310,000 active;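 also: the enzyme is Sfp with the accession as filed and its product quenches rhodamine fluorescence; 0% = enzyme reaction without inhibitor and -100% = no enzyme wells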
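Sfp 15 nM + cpd, 15 min RT; start w/ rhodamine-CoA 5 uM, BHQ-2-YbbR 12.5 uM (final); 50 mM Hepes pH 7.6, 10 mM MgCl2, 0.01% NP-40, 0.01% BSA; read 525/598 nm at 0 and 30 min.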
VDR inhibitor = inhibitors of human vitamin D receptor | VDR-SRC2-3 peptide fluorescence polarization, 2 h | Potency, µM, for the others: max response, negative = inhibition, hits mostly inhibitors | 0.93% of 400,000 active | P11473; also: % is scaled to controls: 0 for no effect and ±100 for the full control effect
Target sequence (P11473 whole entry, looked up): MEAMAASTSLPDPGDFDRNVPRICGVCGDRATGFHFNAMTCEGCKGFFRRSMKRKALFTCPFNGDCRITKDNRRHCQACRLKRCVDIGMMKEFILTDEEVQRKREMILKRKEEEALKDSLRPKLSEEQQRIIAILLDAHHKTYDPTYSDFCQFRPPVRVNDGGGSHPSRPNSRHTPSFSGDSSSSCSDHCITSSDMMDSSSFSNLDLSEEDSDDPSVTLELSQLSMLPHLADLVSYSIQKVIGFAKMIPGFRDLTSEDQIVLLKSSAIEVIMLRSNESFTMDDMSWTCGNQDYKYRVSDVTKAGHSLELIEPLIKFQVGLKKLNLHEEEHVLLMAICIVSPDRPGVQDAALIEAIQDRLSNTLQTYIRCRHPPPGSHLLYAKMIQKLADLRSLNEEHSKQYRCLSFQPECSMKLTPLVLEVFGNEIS
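After 23 nl compound addition and a short centrifugation, plates sat for 2 hours at ambient temperature; polarization of fluorescence then indicated loss of VDR binding to peptide SRC2-3.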
The depositor's hits bear a star; ! = not active in a repeat; [ ] = another dose, or the depositor's remark. Calls follow the shape of the dose curve; as a rule, active = well fitted curve in the direction sought with a large enough effect; inconclusive = small, poorly fitted or top-dose-only effect, or another doubt; inactive = no such curve, though single readings can be large; an effect the other way counts as inactive or inconclusive. Potency is read from the fitted curve at half-maximal effect.

Results for CCc1cc(C(c2ccc(OC)c(OC)c2)N2CCOCC2)c(NC(=O)c2ccccc2)s1 (configuration not stated) ?
G9a block: 32µM*; Glioma ERSR ind: 10%; ALOX12 inh: -34%; Sfp PPTase inh: 5%; VDR inhibitor: inconclusive

What do the screens show for `COCCN=C1Sc2nc3ccc(C)cc3cc2CN1Cc1ccco1`?
G9a block: inconclusive; Glioma ERSR ind: 7%; ALOX12 inh: -8%; Sfp PPTase inh: 45µM*; VDR inhibitor: -13%

What do the screens show for `Cc1ccccc1NC(=S)NCCC(c1ccccc1)c1ccccc1`?
G9a block: -26%[59 µM]; Glioma ERSR ind: -4%; ALOX12 inh: 32µM*; Sfp PPTase inh: 19%; VDR inhibitor: -18%

Results for NC(=S)Nc1ccccc1Br ?
Glioma ERSR ind: -2%; ALOX12 inh: inconclusive; Sfp PPTase inh: -16%; VDR inhibitor: -15%

What do the screens show for `CCOC(=O)c1c(O)c(O)c(C(=O)OCC)n1-c1ccccc1`?
G9a block: 8.9µM*; Glioma ERSR ind: -6%; ALOX12 inh: inconclusive; Sfp PPTase inh: 32µM*; VDR inhibitor: -8%

Results for Cc1ccc(-n2c(=O)c3c(cnn3C)n(Cc3ccccc3F)c2=O)cc1 ?
G9a block: -23%[59 µM]; Glioma ERSR ind: -2%; ALOX12 inh: -17%; VDR inhibitor: 3%

How did CCOC(=O)c1c(C)[nH]c(N=Nc2ccc(OC)cc2)c1C do in these assays?
G9a block: 28µM*; Glioma ERSR ind: 10%; ALOX12 inh: inconclusive; Sfp PPTase inh: 50µM*; VDR inhibitor: -11%

What do the screens show for `Cc1cc2nc(CO[C@H]3CN(Cc4ccc(S(C)(=O)=O)cc4)C[C@H]3F)[nH]c2cc1C`?
ALOX12 inh: 15%[176 µM]

Results for CCCCCCCCOc1ccccc1C(=O)Nc1ccc(C(=O)OCC[N+](C)(CC)CC)cc1 ?
G9a block: -6%[12.7 µM]; Glioma ERSR ind: -6%; ALOX12 inh: inconclusive; Sfp PPTase inh: 40µM*; VDR inhibitor: inconclusive

Results for CCOC(=O)C1CCN(Cc2ccc(F)cc2F)CC1 ?
G9a block: 13µM*; Glioma ERSR ind: -3%; ALOX12 inh: inconclusive; Sfp PPTase inh: -13%; VDR inhibitor: 1%

Results for CCOc1cc(-c2sc(Nc3ccccc3)n[n+]2-c2ccc(F)cc2)ccc1OC ?
Glioma ERSR ind: -2%; ALOX12 inh: -27%; Sfp PPTase inh: 3%; VDR inhibitor: 1%

How did CCc1c(C)nc2n(c1=O)CN(CCCN1CCOCC1)CN2c1ccccc1OC do in these assays?
ALOX12 inh: 3%

Results for Cc1cc(C(=O)c2ccc(C(C)(C)C)cc2)c(NC(=O)CCl)s1 ?
G9a block: 32µM*; Glioma ERSR ind: -14%; ALOX12 inh: -25%; Sfp PPTase inh: -5%; VDR inhibitor: -5%

How did OCCN(Cc1ccccc1)CC1CC=CCC1 (configuration not stated) do in these assays?
G9a block: 10µM*; Glioma ERSR ind: -2%; ALOX12 inh: inconclusive; Sfp PPTase inh: -16%; VDR inhibitor: -1%

How did CSc1nnc(N2C(=O)C(O)=C(C(=O)c3ccco3)C2c2ccccc2)s1 (configuration not stated) do in these assays?
G9a block: 40µM*; Glioma ERSR ind: 0%; ALOX12 inh: inconclusive; Sfp PPTase inh: -23%; VDR inhibitor: inconclusive

What do the screens show for `CCOC(=O)/C=C1\CC(C(=O)OCC)Oc2ccccc21` (configuration not stated)?
G9a block: 62%; Glioma ERSR ind: -3%; ALOX12 inh: inconclusive; Sfp PPTase inh: 4%; VDR inhibitor: -3%

How did COc1cc(/C=N/NC(=O)c2cccc(S(=O)(=O)N3CCCCC3)c2)cc(Br)c1O do in these assays?
G9a block: inconclusive; Glioma ERSR ind: 2%; ALOX12 inh: -6%; Sfp PPTase inh: -2%; VDR inhibitor: inconclusive

Results for NC1(C(=O)O)CC(C(=O)O)C1 (configuration not stated) ?
G9a block: 4%[59 µM]; Glioma ERSR ind: -1%; ALOX12 inh: inconclusive; Sfp PPTase inh: 50µM*; VDR inhibitor: -4%

How did Cc1cc(C)nc(NS(=O)(=O)c2ccc(NC(=S)NC(=O)c3ccco3)cc2)n1 do in these assays?
G9a block: 50µM*; Glioma ERSR ind: -1%; ALOX12 inh: -105%; Sfp PPTase inh: inconclusive; VDR inhibitor: 3%

Results for O=C1NC(=Nc2ccccc2Cl)S/C1=C\c1cccc([N+](=O)[O-])c1O ?
G9a block: 8.9µM*; Glioma ERSR ind: 4%; ALOX12 inh: inconclusive; Sfp PPTase inh: -23%; VDR inhibitor: 79µM*

What do the screens show for `Oc1ccc(C2CNCCc3c2cc(O)c(O)c3Cl)cc1` (configuration not stated)?
G9a block: 5.3µM*!; Glioma ERSR ind: inconclusive; ALOX12 inh: inconclusive; Sfp PPTase inh: 40µM*; VDR inhibitor: 2%

How did COCCCNC(=O)C1(C)CN(C)Cc2ccc(NCc3ccccc3)nc21 (configuration not stated) do in these assays?
ALOX12 inh: 34%[176 µM]

What do the screens show for `O=S1(=O)CCC(NC2CCCC2)C1` (configuration not stated)?
G9a block: 10%; Glioma ERSR ind: -2%; ALOX12 inh: 66%; Sfp PPTase inh: -7%; VDR inhibitor: 1%

Results for COc1ccc(C(=O)Nc2c(N)nc(SCC(=O)Nc3ccc(NC(C)=O)cc3)[nH]c2=O)cc1OC ?
G9a block: 6.3µM*; Glioma ERSR ind: 4%; ALOX12 inh: 11%; Sfp PPTase inh: -9%; VDR inhibitor: 6%

Results for CC(=O)c1ccc(Nc2nc(C)cc(C)n2)cc1 ?
G9a block: -1%; Glioma ERSR ind: 1%; ALOX12 inh: 6%; Sfp PPTase inh: 13%; VDR inhibitor: 1%

What do the screens show for `Oc1ccc(Br)cc1/C=N/n1c(-c2ccccc2)n[nH]c1=S`?
Glioma ERSR ind: 2%; ALOX12 inh: inconclusive; Sfp PPTase inh: 56µM*; VDR inhibitor: -17%

How did c1ccc2cc(Nc3ccc4ccccc4c3)ccc2c1 do in these assays?
ALOX12 inh: -7%

Bioassay records (PubChem BioAssay)
